An excerpt weighted towards active compounds, which were near 4.5% of everything screened.
hcDAF-12 act = activators of H. contortus DAF-12 nuclear receptor | activation, % at 6.8 µM | HEK293 hcDAF-12 lit1-tk-luc reporter, luminescence; 0% DMSO, 100% Δ7-dafachronic acid | AID 652067 | actives 1.4% (n = 370,000);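 active means activation above the mean of all tested compounds plus 3 SD, cut at about 5.5% in these data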;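 further: 100% = response to 3 µM Δ7-dafachronic acid high control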
hgDAF-12 ag = agonists of H. glycines DAF-12 nuclear receptor; actives 1.8% (n = 370,000); activation, % at 6.8 µM; HEK293 GAL4-hgDAF12 UAS-luciferase reporter, agonist luminescence; normalized to butyrate control; AID 687014;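 active means activation above a cutoff set at the mean of all screened compounds plus 3 SD, cut at about 10% in these data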;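 further: 0% = DMSO wells and 100% = sodium butyrate wells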
DAX1 inh-1 = inhibitors of human orphan nuclear receptor DAX1 (NR0B1). P51843. HEK293 Gal4-DAX1 luciferase reporter, luminescence. inhibition, % at 6.75 µM. actives 0.99% (n = 340,000). AID 504766;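 active means inhibition above the mean over all tested compounds plus 3 SD, cut at about 4.2% in these data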;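 further: 0% = DAX1-transfected cells with DMSO and 100% = empty-vector control cells with DMSO; inhibition shows as a rise in luminescence from relieved DAX1 repression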
FXN GAA850 act = increases GAA850 frataxin promoter reporter activity; AID 540364; HEK293 lucGAA850 FXN promoter luciferase reporter, 24 h; percent of 10 µM SAHA response; activation, % at 6 µM; actives 0.56% (n = 360,000);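 active means activation above the average of all compounds screened plus 3 SD, cutoff fixed separately per campaign, cut at about 7.5% in these data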;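 further: 0% = DMSO wells and 100% = 10 µM SAHA wells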
DAX1 inh-2 = DAX1 (NR0B1) inhibition, primary screen; actives 1.1% (n = 370,000); inhibition, % at 6.8 µM; HEK293T StAR-luciferase reporter, SF-1/DAX-1 repression relief; AID 652010;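 active means inhibition above the mean over all tested compounds plus 3 SD, cut at about 3.6% in these data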;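 further: 0% = DAX-1 cells with DMSO and 100% = cells lacking DAX-1 with DMSO; higher inhibition means more luminescence from relief of DAX-1 repression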
ssDAF-12 act = S. stercoralis DAF-12 activation, primary screen | HEK293 ssDAF-12/GRIP1 lit1-tk-luc reporter, luminescence; % of 3 µM dafachronic acid response | activation, % at 6.8 µM | actives 1% (n = 370,000) | AID 652126;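 active means activation above the mean over all tested compounds plus 3 SD, cut at about 0.9% in these data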;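 further: 0% = DMSO-only wells and 100% = 3 µM delta7-dafachronic acid wells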
hgDAF12 conf = confirmation of H. glycines DAF-12 agonists | HEK293 GAL4-hgDAF12 luciferase reporter, agonist mode; percent of butyrate response | activation, % at 6.8 µM | actives 80% (n = 3,300) | AID 743050 | shares compounds with hgDAF-12 ag;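 active means mean activation over triplicate wells above the hit cutoff derived from the earlier primary screen, cut at about 11% in these data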;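 further: 0% = DMSO low control and 100% = 2 mM sodium butyrate high control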
LXR ag 2 = activates human LXR-beta, counter-screen for DAF-12 agonists; shares compounds with hgDAF-12 ag; HEK293 Gal4-LXR luciferase reporter, 24 h; activation, % at 6.8 µM; 3,300 tested, under 10 active;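 active means mean activation of the triplicate above a set limit carried over from the primary screen, none filed active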
Target sequence (P55055 whole entry, looked up, the tested form may be a part): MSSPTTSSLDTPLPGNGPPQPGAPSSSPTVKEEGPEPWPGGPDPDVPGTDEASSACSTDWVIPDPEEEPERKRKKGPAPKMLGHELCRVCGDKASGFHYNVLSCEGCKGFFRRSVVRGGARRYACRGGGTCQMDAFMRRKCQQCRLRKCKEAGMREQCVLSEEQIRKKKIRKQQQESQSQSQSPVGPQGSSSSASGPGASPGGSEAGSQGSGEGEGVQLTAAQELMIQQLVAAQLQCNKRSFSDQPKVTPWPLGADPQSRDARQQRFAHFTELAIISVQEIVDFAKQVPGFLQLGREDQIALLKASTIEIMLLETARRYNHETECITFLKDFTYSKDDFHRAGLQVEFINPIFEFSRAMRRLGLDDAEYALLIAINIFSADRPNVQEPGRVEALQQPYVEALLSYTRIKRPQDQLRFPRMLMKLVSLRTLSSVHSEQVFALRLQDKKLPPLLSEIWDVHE
Starred values were filed as active, the others as inactive; . = not tested or not shown.

SMILES | hcDAF-12 act | hgDAF-12 ag | DAX1 inh-1 | FXN GAA850 act | DAX1 inh-2 | ssDAF-12 act | hgDAF12 conf | LXR ag 2
COc1ccc2c(=O)c(-c3ccc(OC)c(OC)c3)coc2c1 | 1 | 6 | 3 | 4 | 3 | -1 | . | .
CC(C)Oc1ccc(F)cc1-c1cc(C(=O)Nc2ccccc2)[nH]n1 | -3 | 0 | . | -4 | -1 | -2 | . | .
CCN(C[C@H]1N[C@@](CC)(C(=O)OC)[C@H]2C(=O)N(Cc3ccccc3)C(=O)[C@@H]12)C(=O)COC | -2 | 3 | 3 | -2 | 1 | -1 | . | .
COC(C(=O)N/N=C(\C)c1ccc(O)cc1)c1ccccc1 (configuration not stated) | 5 | 14* | 0 | 2 | 1 | 1 | 1 | 0
CC(C)(C)c1ccc(-c2cn(C[C@H](Cc3ccccc3)n3c(=O)c4ccccc4n3Cc3ccco3)nn2)cc1 | -1 | 3 | . | . | 1 | -1 | . | .
Cc1nc(-c2ccc(NC(=O)c3ccccc3C)cc2)cs1 | 2 | 20* | 1 | 2 | 2 | 0 | 16* | 1
CN=C1S/C(=C/c2cc(C)n(Cc3ccccc3)c2C)C(=O)N1C | -2 | 0 | . | . | . | -1 | . | .
Cc1ccccc1NC(=S)N/N=C/c1ccc(O)cc1O | 4 | 20* | 4 | 7 | 1 | 0 | 7 | 0
c1coc(CNc2nc3ccccc3s2)c1 | 8.8* | 16* | 6.5* | 4 | 2 | 1.9* | 17* | 1
Cc1ccc(C(=O)NCCN(C)C)c(C)c1 | -2 | 0 | 0 | 0 | 0 | -1 | . | .
OCc1cn(-c2ccccc2)nc1-c1ccco1 | -1 | 2 | 0 | 4 | 1 | -1 | . | .
Cc1ccc(NC(=O)c2ccccc2F)nc1 | 4 | 14* | 3 | 2 | 3 | 0 | 14* | 1
c1cnc2ccc(-c3ccc4ncccc4c3)cc2c1 | 5 | 14* | 4 | 5 | 3.8* | -1 | 17* | 1
Cc1ccsc1/C=N/NC(=O)c1cccs1 | 4 | 15* | 3 | 2 | 1 | -1 | 10 | 0
COc1ccccc1CNc1ccc2c(c1)OC[C@H](CC(C)C)NS2(=O)=O | 1 | 2 | . | . | 0 | -1 | . | .
CCCc1ccc(-c2cc(NC(=O)CSc3nnc(N)s3)n(-c3ccccc3)n2)cc1 | 5 | 14* | 1 | 7 | 4.1* | 0 | 19* | 1
CSc1ccccc1C(=O)Nc1ccc2c(c1)OCCO2 | 0 | 3 | 0 | -1 | 1 | -1 | . | .
Cc1nc2c(N)nn(C)c2nc1C | -1 | 1 | -1 | 0 | 1 | -1 | . | .
CCN(CC)c1ccc(/C=N/NC(=O)c2ccoc2C)cc1 | 5 | 17* | 1 | 2 | 2 | 0 | 19* | 1
COc1ccc(Cn2c(/C=C/c3ccccc3)nc3ccccc32)cc1 | 6.4* | 18* | 2 | 1 | 3.8* | 1 | 20* | 1
CCc1ccc(NC(=O)c2cc(-c3cccs3)on2)cc1 | -1 | 8 | 2 | 2 | 1 | 0 | . | .
C[C@H]1CCC/C=C/C(=O)c2c(cc(O)c(Cl)c2O)CC(=O)O1 | 1 | -9 | . | . | -3 | -1 | . | .
CC(C)CCN(C)C1CCN(C(=O)Nc2ccc3c(c2)OCO3)CC1 | -4 | 0 | . | . | 0 | -1 | . | .
COCC(=O)N1CCC(C(=O)NC2CCCc3ccccc32)CC1 (configuration not stated) | 6 | 0 | . | . | 0 | -1 | . | .
COc1cccc2cc(-c3ccccc3)c(=O)oc12 | 5.8* | 16* | 1 | 6 | 2 | 1 | 14* | 1
O=C(Nc1ccc(Cl)cc1Cl)C1=Cc2ccccc2OC1 | 5 | 14* | 3 | 2 | 3 | 0 | 18* | 1
